MITF primary: human MITF inhibition, primary screen; O75030; AlphaScreen MITF homodimerization, bead proximity signal; inhibition, % at 2.6 µM; 650,000 tested, 0.91% active; AID 1259374; in the data active = inhibition above about 50%;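 note: 0% = vehicle wells with protein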
FBW7 act: human FBW7 E3 ligase activation, primary screen | AlphaScreen FBW7–phospho-cyclin E peptide binding, activator screen | normalized activity (activation), % at 26.1 µM | Q969H0 | 650,000 tested, 0.13% active; in the data active = normalized activity above about 1.9%;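 note: purified mutant Fbw7 with reduced substrate affinity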
TEAD-YAP block: TEAD-YAP interaction inhibition. HEK-TIYL cells, TEAD-Gal4/YAP UAS-luciferase luminescence. inhibition, % at 9.12 µM. 640,000 tested, 1.4% active; in the data active = inhibition above about 32%;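 note: 0% = median of test compound wells and 100% = reference inhibitor wells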
GPR151 activ: activates the human receptor GPR151; Q8TDV0; PathHunter beta-arrestin GPR151 cells, luminescence; activation, % at 11.2 µM; 650,000 tested, 1% active; AID 1508602; in the data active = activation above about 4.9%;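 note: 0% = median of compound wells and 100% = cells with positive control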
Target sequence (Q8TDV0 whole entry, looked up): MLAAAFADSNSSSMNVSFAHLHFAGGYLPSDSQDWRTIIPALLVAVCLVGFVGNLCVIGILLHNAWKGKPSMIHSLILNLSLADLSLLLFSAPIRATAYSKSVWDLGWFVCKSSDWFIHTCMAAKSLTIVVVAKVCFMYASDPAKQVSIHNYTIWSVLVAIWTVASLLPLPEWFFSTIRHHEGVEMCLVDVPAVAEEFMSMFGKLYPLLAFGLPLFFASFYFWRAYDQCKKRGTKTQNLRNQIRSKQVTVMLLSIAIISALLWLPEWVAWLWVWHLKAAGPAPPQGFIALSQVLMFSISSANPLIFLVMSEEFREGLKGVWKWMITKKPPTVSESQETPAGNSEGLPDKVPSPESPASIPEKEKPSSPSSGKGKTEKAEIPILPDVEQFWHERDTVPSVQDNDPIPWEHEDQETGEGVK
Starred values were filed as active, the others as inactive; ! = a repeat was not active. This is a sample that favours compounds with a hit; in the whole collection about 3.5% have one here.

SMILES | MITF primary | FBW7 act | TEAD-YAP block | GPR151 activ
CCc1ccc(C(=O)Nc2ccc(Br)cc2)cc1 | 7.7 | 0.0 | -66.6 | 0.5
CCOc1ccc(S(=O)(=O)Nc2cc3c(C(=O)OC)c(C)oc3c3ccccc23)cc1 | -1.9 | 0.0 | 63.1* | 1.8
N#Cc1c(-c2ccc(Cl)cc2)cc(-c2ccccc2)nc1N | 10.0 | 0.0 | 2.0 | -0.4
O=C(NCc1nnc(SCc2cccc(F)c2)o1)c1ccccc1 | 4.6 | -0.1 | 55.7* | -0.1
O=c1oc2ccc(Cl)cc2cc1-c1csc(Nc2ccc(F)cc2)n1 | -0.8 | -0.1 | -0.1 | 0.3
CC1=CC2=NC(=O)/C(=C\c3cc(C)n(Cc4ccccc4)c3C)C(=N)N2O1 | 9.1 | 0.2 | 17.4 | -1.9
COc1ccc(N2CCN(CCN3CCCCC3)CC2)cc1 | 81.9* | 0.7 | 6.6 | -0.8
COc1cc(Nc2nc(Nc3nc4ccccc4n3C)nc3c2ncn3-c2ccsc2)cc(OC)c1OC | 13.9 | -0.1 | 36.9* | -1.5
O=C(NCCc1ccccc1)c1cc(F)c(F)cc1Cl | 5.9 | 0.5 | 34.5* | -1.8
O=C1CCCN1CCCNc1cc(N2CCOCC2)ncn1 | 0.8 | -0.1 | -3.5 | 0.1
COc1ccc2sc(Nc3nc(-c4ccccn4)cs3)nc2c1 | 24.9 | -1.2 | 36.6* | 3.6
CCN(CCO)c1ccc(NC(=S)Nc2ccccc2F)cc1 | 8.0 | 0.4 | 66.0* | -8.9
CC(=O)N(C)C1=C(N2CCOCC2)C(=O)c2ccccc2C1=O | 0.7 | 0.3 | 83.8* | -2.3
N#C/C(=C1\CCCCCN1)c1nc2ccccc2s1 | 12.2 | -0.2 | 6.2 | 1.0
CC(C)(C)c1ccc(Oc2coc3cc(O)ccc3c2=O)cc1 | 18.2 | 0.9 | 63.7* | -0.3
O=C1N/C(=N/N=C/c2ccc(-c3cccc(Cl)c3)o2)SC1Cc1ccccc1 (stereo not given) | 8.1 | -0.2 | 9.5 | -0.3
CC(C)N(CCNc1nc(Nc2ccc(-n3ccnc3)cc2)nc2c1ncn2C(C)C)C(C)C | 4.9 | 0.5 | 59.6* | -1.5
O=C(/C=C/c1ccc2c(c1)OCCO2)c1ccccc1 | -0.9 | 0.0 | -54.6 | -1.1
Cc1ccc(C(=O)Cn2c(C(=O)OCCO)cc3ccccc32)cc1 | 13.0 | 0.2 | 34.0* | -0.9
CCOc1ccc(C(=O)Nc2ccc(OCC(=O)O)cc2)cc1 | 12.2 | 0.1 | 47.7* | 0.0
OCc1cccc(-c2cnn3c(N4CCC[C@H]4CO)ccnc23)c1 | -15.1 | -0.3 | 66.3* | 1.5
COc1ccc(N=C(C)C2=C(O)c3ccccc3C2=O)c(OC)c1 | -6.2 | -0.3 | -16.5 | 2.0
CCN1CCN(C(c2ccc(C)cc2)c2nnnn2Cc2ccc3c(c2)OCO3)CC1 (stereo not given) | 11.5 | -0.1 | 7.6 | -0.3
CN1CCN(c2ccc(-c3ccc(C(=O)NC4CC4)s3)cc2)CC1 | 1.4 | 0.1 | 52.0* | -1.5
CCOC(=O)c1cc2c(=O)n3ccccc3nc2n(CCOC)c1=NC(=O)C(C)(C)C | -0.9 | -0.2 | 1.0 | 2.3
SMILES | MITF primary | FBW7 act | TEAD-YAP block | GPR151 activ
Cc1sc2c(c1C)c(=O)n(Cc1ccccc1)c(=O)n2CC(=O)NC1CCCC1 | 11.1 | 0.3 | -5.0 | 0.3
COc1ccccc1-c1nc2sc3c(c2c(=O)o1)CCCC3 | -3.2 | 0.2 | 67.6* | 2.7
CC(C)n1cnc2c(NCCc3ccc(O)cc3)nc(Nc3ccc4ncccc4c3)nc21 | 4.0 | 0.1 | 38.9* | 2.0
COc1ccc(OCC(=O)Nc2ccc(NC(=O)c3ccccc3)cc2)cc1 | -10.5 | 0.0 | 36.3* | 3.1
Nc1cc(S(=O)(=O)O)c(O)c2c1C(=O)c1c(O)c(S(=O)(=O)O)cc(N)c1C2=O | 60.6* | -1.1 | 16.9 | -2.9
COCCNC(=O)CC(=O)N/N=C/c1ccccc1O | 16.7 | -1.6 | 0.1 | 0.4
CC1CCCC(C)N1C(=O)COC(=O)c1cccc(S(=O)(=O)NCc2ccccc2)c1 (stereo not given) | 7.7 | 0.9 | 5.2 | -0.6
CC1CCN(Cc2cc(Cl)c(O)c3ncccc23)CC1 | 98.1* | -0.2 | 84.8* | 0.7
CC1(C)Cc2c(sc(NC(=O)c3ccccc3)c2C(=O)O)CO1 | 4.2 | -0.1 | 46.5* | -4.5
CC(=O)Nc1ccc2nc(N3CCN(C)CC3)sc2c1 | 3.9 | 0.0 | -34.0 | 1.4
CCCCCCCC1=NN2C(=N)/C(=C/c3cccc(C)c3)C(=O)N=C2S1 | -6.1 | -0.1 | -1.9 | 0.2
COc1ccc(OC)c(NC2=CC(=O)CC(c3ccccc3)C2)c1 (stereo not given) | 1.4 | -0.1 | 55.0* | 0.5
COc1ccc(N2C(=O)CSC2c2ccc(C3SCC(=O)N3c3ccc(OC)cc3OC)cc2)c(OC)c1 (stereo not given) | -2.1 | 0.0 | -7.5 | -2.1
COc1cccc(/C(C)=N/N2CCN(Cc3cccc4ccccc34)CC2)c1 | 2.1 | -0.2 | 8.5 | -0.7
Cc1cc(OCCOCCN2CCN(C)CC2)cc(C(C)C)c1 | 31.7 | -0.2 | 4.5 | 0.1
O=C(Nc1ccc([N+](=O)[O-])cc1[N+](=O)[O-])c1ccccc1 | 18.6 | -0.1 | -1.7 | 0.4
COc1ccc(OCC(=O)Nc2ccc(NC(C)=O)cc2)cc1 | 5.2 | 0.5 | 4.3 | -0.6
CCCN1C(=O)c2cc(C(=O)NCCc3ccc(OC)c(OC)c3)ccc2C1O (stereo not given) | 6.2 | -0.1 | 0.9 | 0.7
CCCCCn1c(SCc2ccccc2F)nc2cc(C(=O)NCc3ccco3)ccc2c1=O | -9.6 | -0.1 | -0.2 | 1.3
CCCNc1ncnc2c1cnn2-c1ccccc1 | 12.7 | 0.2 | 8.0 | -2.6
CCOC(=O)c1cnc2c(OC)cccc2c1NCCCN(CC)CC | -5.8 | -0.1 | 82.8* | -1.3
O=C(COc1ccc(C(F)(F)F)cc1[N+](=O)[O-])Nc1ccc(Cl)cc1 | -2.0 | -0.1 | -14.1 | 0.2
Cc1cc(C)n(Cc2cccc(F)c2)c(=O)c1C#N | 0.2 | 0.1 | 3.1 | 0.3
COc1ccc(Cl)cc1-n1c(SCc2cc(=O)n3ccccc3n2)nc2[nH]ncc2c1=O | 5.2 | -0.1 | 60.3* | -1.0
CCc1c(C(=O)c2ccccc2)oc2ccc3c(C)cc(=O)oc3c12 | -6.3 | 0.2 | 41.3* | 0.2
SMILES | MITF primary | FBW7 act | TEAD-YAP block | GPR151 activ
CC(C)Oc1cccc(C(=O)C2CCCN(C(=O)c3cn[nH]c3)C2)c1 (stereo not given) | -10.1 | -0.1 | -14.4 | -0.7
CC(=O)NC1=NC(=O)/C(=C\c2ccc(I)o2)S1 | 75.0* | -0.2 | -3.4 | 0.9
CC(=O)NCC(=O)OCC(=O)Nc1ccccc1[N+](=O)[O-] | -5.7 | 0.0 | 6.8 | 0.1
COC(=O)C(C)Oc1cc(OC(C)C(=O)OC)c2c3c(c(=O)oc2c1)CCC3 (stereo not given) | -11.6 | 0.5 | 44.0* | 0.0
COc1ccc(C2CNC(=O)C2)cc1OC1CCCC1 (stereo not given) | 3.5 | -0.1 | 33.1*! | -1.3
Cc1csc(SCn2nnc3ccccc3c2=O)n1 | 5.6 | 0.1 | -71.1 | -0.3
CC1=C(C(=O)OC2CCCCCCC2)C(c2ccc3c(c2)OCO3)NC(=O)N1 (stereo not given) | 10.8 | 0.3 | -13.8 | 2.1
CSc1ccccc1NC(=O)/C=C/c1ccc([N+](=O)[O-])o1 | 1.6 | -0.2 | 55.7* | -0.7

From PubChem BioAssay
